Assay results from PubChem BioAssay AID1851 (National Center for Advancing Translational Sciences (NCATS), 2009).
Out of some 16,000 compounds screened, about 5,100 (32%) were called active. Another 25% or so got no clear call; they are omitted. Calls come from the whole dose curve; as a rule, active = well fitted curve in the direction sought with a large enough effect; inconclusive = small, poorly fitted or top-dose-only effect, or effect the other way; inactive = no such curve, though single readings can be large or run the other way. The list shows a part of the results.

Each compound was assayed against Cytochrome P450 3A4 (Homo sapiens) (UniProt P08684) (assay: Cytochrome panel assay with activity outcomes). Settings: recombinant CYP, pro-luciferin dealkylation, luminescence, p450-cyp3a4; series mostly up to 57.1 µM.
Chain of Cytochrome P450 3A4 (Homo sapiens) (P08684 whole entry, looked up): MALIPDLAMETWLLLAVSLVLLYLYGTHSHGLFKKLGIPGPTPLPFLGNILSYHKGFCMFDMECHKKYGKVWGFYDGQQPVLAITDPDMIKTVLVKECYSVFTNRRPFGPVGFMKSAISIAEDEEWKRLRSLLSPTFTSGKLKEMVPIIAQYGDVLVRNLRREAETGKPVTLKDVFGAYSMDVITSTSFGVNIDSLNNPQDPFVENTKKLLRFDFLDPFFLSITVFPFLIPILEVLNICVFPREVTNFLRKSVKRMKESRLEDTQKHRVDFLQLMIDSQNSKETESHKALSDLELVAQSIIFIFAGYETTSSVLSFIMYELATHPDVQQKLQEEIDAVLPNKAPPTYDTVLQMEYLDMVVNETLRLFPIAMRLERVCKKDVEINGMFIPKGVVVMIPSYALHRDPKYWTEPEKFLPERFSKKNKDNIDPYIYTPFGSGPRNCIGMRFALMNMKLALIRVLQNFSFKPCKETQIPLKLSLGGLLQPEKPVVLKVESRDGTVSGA
% is set by controls: 0 for no effect and ±100 for the full control effect.

AC50, active:
COc1ccc(S(=O)(=O)Nc2ccc(F)cc2)c(C)c1C 10 µM, Fc1ccc2nc(Nc3nc4c(s3)CCCC4)sc2c1 22.4 µM, CCN(CC)c1ccc2c(Cl)cc(=O)oc2c1 25.1 µM, COc1cccc(/C=N/Nc2nc(N3CCCC3)nc(N3CCCC3)n2)c1O 10 µM, COc1ccc(C2C(C#N)=C(N)Oc3n[nH]c(C)c32)cc1CN1CCN(c2ccc(F)cc2)CC1 (centres undefined) 8.91 µM, CCn1c(SCC(=O)Nc2ccccc2C(=O)OC)nnc1-c1ccc(N)cc1 0.631 µM, CC1CCN(C(=O)CN(C)S(=O)(=O)c2cccc3nsnc23)CC1 3.55 µM, O=C(CSc1nnnn1C1CCCC1)Nc1ccc(F)cc1 14.1 µM, COc1ccc(CNc2ccnc(-c3ccccc3C(F)(F)F)n2)c(OC)c1 3.16 µM, Cc1cccc(CNc2ccnc(-c3cccnc3)n2)c1 0.501 µM, O=C(c1cc(-c2ccncc2)nc2ccccc12)N1CCN(c2ccc(N3CCOCC3)nn2)CC1 1.58 µM, Cn1c(=O)c(-c2cccs2)nc2cncnc21 7.94 µM, O=C(Nc1cccc(F)c1)N1CCCC2(CCN(S(=O)(=O)c3ccccc3)CC2)C1 12.6 µM, COc1ccc2[nH]cc(CCNc3ccnc(-c4ccc(N(C)C)cc4)n3)c2c1 5.01 µM, C#CCn1c(S(=O)(=O)Cc2ccc(OC)cc2)nc(-c2ccccc2)c1-c1ccccc1 6.31 µM, COc1ccccc1NS(=O)(=O)c1cccc(C(=O)OCC(=O)Nc2cc(C)on2)c1 7.08 µM, COc1ccc(Oc2ncc3nc(-c4ccc(F)cc4)c(=O)n(C)c3n2)cc1 3.98 µM, O=C(N=NC(=O)c1ccc2c(O)n(C3CCCCC3)c(O)c2c1)c1cccnc1 11.2 µM, CS(=O)(=O)N1CCN(c2ccccc2NC(=O)c2ccc(Br)o2)CC1 15.8 µM, COc1ccc2[nH]cc(CCNc3cc(-c4ccccc4C)ncn3)c2c1 5.01 µM, CN(Cc1ccco1)c1ncncc1-c1cccnc1 2.51 µM, N#Cc1nc(COc2ccccc2Cl)oc1NCc1ccco1 5.01 µM, CC(C)N1CCC(=NNC(=O)c2ccc(Br)o2)CC1 15.8 µM, COc1cccc(-c2cncnc2N(C)Cc2ccco2)c1 2.51 µM, O=C(CSc1nc2ccccc2[nH]1)Nc1c(F)cccc1F 14.1 µM, CS(=O)(=O)Nc1cccc(-c2nc(Nc3ccc(F)cc3)c3ccccc3n2)c1 6.31 µM, CCCC[C@@H]1C[C@H]1C(NC(=O)Cc1ccccc1)c1ccc(Cl)cc1 (some centres undefined) 2.51 µM, N=C1/C(=C\c2ccc(SCc3ccco3)o2)C(=O)N=C2SC=NN12 3.98 µM, O=C(/C=C/c1cc2c(cc1Br)OCO2)NCc1ccc(Cl)cc1 2.51 µM, COc1cc(-c2nnc(SCC(=O)Nc3ccc4c(c3)OCCO4)o2)cc(OC)c1OC 8.91 µM

AC50, inactive:
Cc1cccn2c(=O)c3cc(C(=O)N4COCC4(C)C)n(C)c3nc12, Cc1cc(C)n(C(=O)c2cc3ccccc3c(=O)o2)n1, C[C@@]12CC3CC(N)(C1)C[C@@](C)(C3)C2, CC(=O)c1c(O)cc(=O)n(-c2ccccc2)c1-c1ccc(C)cc1, CCOc1ccc(/C(O)=C2\C(=O)C(=O)N(CCOCCO)C2c2ccccc2OC)cc1 (centres undefined), C[C@H](NC(=O)Cn1cncn1)c1ccccc1, CC(=O)Nc1nnc(CCN2CCCCC2)s1, CCCCN=C1N/C(=C\c2ccco2)C(=O)N1c1ccccc1, COc1ccc(NC(=O)CC#N)cc1OC, CC1(C)CCCN(C(=O)c2coc(=O)c(Br)c2)C1, CCn1cc(C(=O)O)c(=O)c2cc(F)c(N3CCNCC3)nc21, O=[N+]([O-])c1ccc(/C=N/N/C(=N/c2ccccn2)c2ccccn2)cc1, COc1ccc(Nc2ncc3nc(-c4cccs4)c(=O)n(Cc4cccc(OC)c4)c3n2)cc1, CCCCC1CC(/C(C)=N/NC(N)=O)OC1=O (centres undefined), CN(C)c1ncc2nc(-c3ccccc3)c(=O)n(C)c2n1, CN(C)/C=C/C(=O)c1ccc(Cl)cc1, CC1(C)S[C@@H]2[C@H](NC(=O)[C@H](C(=O)O)c3ccsc3)C(=O)N2[C@H]1C(=O)O, COc1ccccc1CN1CC2(CCN(S(C)(=O)=O)CC2)C1, Cn1nnnc1SCC(=O)Nc1ccccc1[N+](=O)[O-], CCOc1ccc(NC(=O)N2CCC(c3ccc(C)cc3)C2)cc1 (centres undefined), OC[C@@H]1O[C@H](O)[C@@H](Cl)[C@H](O)[C@@H]1O, COC(=O)N1CCC[C@@]2(CCN(c3ncccn3)C2)C1

activity, negative = inhibition, inactive:
Cn1c(=O)c2c(ncn2CN2CCN(Cn3cnc4c3c(=O)n(C)c(=O)n4C)CC2)n(C)c1=O 3.42% [at 11.4 µM], O=C1C(Cl)=C(Nc2ccc(S(=O)(=O)Nc3ccccn3)cc2)C(=O)c2ccccc21 -10.8% [at 11.4 µM], O=S(=O)(O)c1ccc(N=Nc2ccc3c(S(=O)(=O)O)cccc3c2O)c2ccccc12 -9.88% [at 11.4 µM], CC(CC(=O)O)(CC(=O)O)c1ccccc1 0.682% [at 11.4 µM], CCc1cc2c(nc1CC)CCN(CC/C(C)=N/O[C@@H](C)c1cn([C@@H]3COC[C@@H]3O)nn1)C2 -5.44% [at 11.4 µM], CC(=O)OC[C@@H]1O[C@@H](O/N=C2/C[C@@H](O)[C@@H](O)[C@@H]3[C@@H]4C(=O)N(C5CCCCC5)C(=O)[C@H]4CC[C@H]23)[C@H](OC(C)=O)[C@H](OC(C)=O)[C@@H]1OC(C)=O -4% [at 11.4 µM], CN(C)CCCN1c2ccccc2C(C)(C)c2ccccc21 -18.6% [at 11.4 µM], CO[C@H]1[C@@H](OC(N)=O)[C@H](O)[C@@H](Oc2ccc3c(O)c(NC(=O)c4ccc(O)c(CC=C(C)C)c4)c(=O)oc3c2C)OC1(C)C -7.19% [at 25.6 µM], CCn1ncc(C(=O)Nc2cc(C)on2)c1C 6.4% [at 2.29 µM], CCN(CC)CCC(=O)Nc1ccc2c(c1)N(C(=O)CN(CC)CC)c1ccccc1CC2 3.63% [at 2.29 µM], COc1ccc2cc(C(=O)Nc3ccc(F)cc3)sc(=O)c2c1OC -4.97% [at 2.29 µM], NS(=O)(=O)c1ccc(N=C2C(=O)Nc3ccccc32)cc1 -12.5% [at 11.4 µM]
